About 25,000 (6.9%) of roughly 360,000 compounds were called active. Roughly 9% stayed inconclusive and do not appear here. The list comes from a sample in which actives are over-represented; it also holds similar structures and randomly drawn compounds. Values without a mark were called inactive. The call rests on the fitted dose curve; in most records, active means well fitted inhibition curve with a large enough effect; inconclusive means small, poorly fitted or top-dose-only effect; inactive means flat fitted curve, though single readings scatter.

The target in the experiment is Luciferin 4-monooxygenase (Photinus pyralis) (UniProt P08659). Briefly: qHTS profiling assay for firefly luciferase inhibitor/activator using purifed enzyme and Km concentrations of substrates (counterscreen for miR-21 project). Further: nearly all actives have a fitted effect of over 55% in size.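 On activity change, negative = inhibition: plate controls were vehicle for no effect and reference inhibitor for full effect.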 Particulars: purified FLuc, luminescence inhibition; series mostly up to 57.5 µM; activity change, negative = inhibition: at the top concentration. The source says: MLPCN Grant: 1 R21 NS059478-01 (miR-21 grant) Assay Provider: NCGC NCGC Assay Overview: Firefly (Photinus pyralis) luciferase is one of the most commonly used transcriptional reporters for a number of reasons. It is considered one of the more dynamically responsive reporters -that is, responsive to changes in reporter transcription - as it requires no post-translational modifications and is enzymatically active directly after protein synthesis (Wood, 1998). Additionally, the half-life of the luciferase protein is short relative to other reporter-gene products (Wood, 1995). Whereas reporters with long half-lives potentially allow for increased signal due to accumulation of reporter-gene product, once accumulated in the cell, dynamic changes in reporter-gene expression may be difficult to detect(Fan and Wood, 2007; Almond et al., 2004). It has been shown that wild-type P. pyralis luciferase has a half-life of approximately […] hours in mammalian cells (Thompson et al., 1991). Firefly luciferase reporter-gene assays are also generally considered one of the most sensitive assay types (Wood, 1995; Wood, 1998). Although light produced in a bioluminescence reaction is of lower intensity than that produced during fluorescence emission, this is offset by little to no background light inherent to luminescent assays. Thus the luciferase reporter can be expressed at much lower levels than fluorescent proteins while still providing robust signal. # However, it was initially observed, in 1991, by Thompson et al., that compounds that resemble the substrates of firefly luciferase (FLuc) can act as competitive inhibitors of the enzyme, and that these compounds, upon interaction with luciferase in the cell, can actually stabilize the protein and increase its half-life. Accumulated intracellular FLuc protein can be measured as an increase in luminescence signal, upon addition of detection reagents (which contain high concentrations of FLuc substrates) commonly used in high-throughput screening. In cell-based reporter gene assays that use FLuc as the reporter gene to quantitate the potential influence of a given compound against the target biology, this apparent increase in luminescence can mistakenly be interpreted as identification of a compound that is active against the target of interest. This is the case for the miR-21 FLuc reporter gene assay used to identify inhibitors of the miR-21 pathway (PubChem AID 2289) - compounds of interest will inhibit miR-21 biogenesis/expression or activity, and are identified by causing an increase in luminescence, due to increased FLuc translation. However, FLuc inhibitory compounds that stabilize the FLuc protein will give an identical read-out, making it difficult to distinguish compounds that are active against the target from those active against FLuc. Previous profiling work to determine the prevalence of compounds that affect FLuc enzymatic activity (PubChem AID 411) identified that ~3% of the MLSMR library (then at ~72K) inhibited FLuc. […] Since the MLSMR had grown to ~350K compounds, and since it was expected that a significant percentage of compounds found active in the miR-21 FLuc assay would be FLuc inhibitors, the library was screened for activity against FLuc using a biochemical assay of purified FLuc and KM concentrations of FLuc substrates (D-luciferin and ATP).
Chain of Luciferin 4-monooxygenase (Photinus pyralis) (P08659 whole entry, looked up): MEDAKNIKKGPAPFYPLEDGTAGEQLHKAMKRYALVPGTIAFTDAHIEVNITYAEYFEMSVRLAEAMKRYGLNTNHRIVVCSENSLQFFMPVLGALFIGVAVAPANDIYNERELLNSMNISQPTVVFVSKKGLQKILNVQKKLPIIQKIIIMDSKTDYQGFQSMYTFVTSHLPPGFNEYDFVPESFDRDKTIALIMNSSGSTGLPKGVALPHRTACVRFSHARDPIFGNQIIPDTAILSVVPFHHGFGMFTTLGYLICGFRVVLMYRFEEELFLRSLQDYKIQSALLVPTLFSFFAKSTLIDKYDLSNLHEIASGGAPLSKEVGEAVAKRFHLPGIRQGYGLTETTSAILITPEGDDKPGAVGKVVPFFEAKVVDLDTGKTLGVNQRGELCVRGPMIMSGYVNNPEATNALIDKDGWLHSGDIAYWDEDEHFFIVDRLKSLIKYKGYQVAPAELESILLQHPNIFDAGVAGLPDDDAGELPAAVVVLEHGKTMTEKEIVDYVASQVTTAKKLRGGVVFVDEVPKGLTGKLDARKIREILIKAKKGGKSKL
NCGC Assay Protocol Summary: Reagents: 50mM Tris acetate, pH 7.5; 10mM Mg acetate; 10uM D-luciferin (Sigma #L9504); 10uM ATP; 0.01% Tween-20; 0.05% BSA; 10nM P. pyralis luciferase (Sigma #L9506) Control compounds used were two known firefly luciferase inhibitors (compounds (2) and (5) in Auld et al., 2010), and DMSO. […]
`Cc1ccc2nc(COc3cccc(NC(=O)c4cccc(Cl)c4)c3)cc(=O)n2c1`: the “activity change, negative = inhibition” value is -1.22%. For `C[C@@H]1O[C@@H](OC[C@H]2O[C@@H](Oc3c(-c4ccc(O)cc4)oc4cc(O)cc(O)c4c3=O)[C@H](O)[C@@H](O)[C@@H]2O)[C@H](O)[C@H](O)[C@H]1O`, the “activity change, negative = inhibition” value was 3.05%.

On to `Cc1ccc(CNC(=O)CSc2c3c(nc4cc(Cl)ccc24)CCCC3)cc1`, for which the “activity change, negative = inhibition” value is 3.6%. With `CCCn1c(CCNc2nc(-c3ccc(OC)cc3)cs2)nc2ccccc21`, the “activity change, negative = inhibition” value was 1.09%. For `CCOC(=O)CSC1=Nc2ccccc2C2=NC(CCC(=O)NCc3ccc(F)cc3)C(=O)N12` (stereo not drawn), the “activity change, negative = inhibition” value was 2.71%. On to `COc1ccc(Br)cc1/C=N/NC(=O)c1cccc(S(=O)(=O)N2CCOCC2)c1`, for which the “activity change, negative = inhibition” value is 5.78%.

As for `Cc1ccsc1C(=O)NC1CCCCC1C` (stereo not drawn), the “activity change, negative = inhibition” value was -4.61%. As to `CCC(C)NC(=O)c1c(N)n(/N=C/c2cccs2)c2nc3ccccc3nc12` (stereo not drawn), the Potency was 3.01 µM (active). On the same count and under the same terms, next, `CN(C)c1ccc(/C=C/C(=O)c2ccc(O)cc2)cc1[N+](=O)[O-]`: 12 µM (active). In the case of `O=C(NCc1ccc2c(c1)OCO2)c1ccc(Cl)s1`, the “activity change, negative = inhibition” value was -19.5%. The same measure, in the same setting: the value for `CCOc1ccc(C(C)NC(=O)CN2C(=O)NC3(CCCCC3)C2=O)cc1OCC` (stereo not drawn) was -1.45%; that for `COc1cc(N=Cc2c(O)c3ccccc3oc2=O)c(OC)cc1Cl` was 0.283%. In the case of `Cc1cc(-c2ccccc2)n2nc(C)c(-c3ccccc3)c2n1`, the Potency is 16.9 µM (active). As to `CCOc1ccc(CCNC(=O)c2c(C)oc3ncn(C)c(=O)c23)cc1`, the “activity change, negative = inhibition” value is -15.7%.

On to `CC(CC(=O)Nc1ccccc1)n1ccnc1` (stereo not drawn), for which the “activity change, negative = inhibition” value was -1.48%. `O=C(NCc1ccccc1)C1CCN(C(=O)Cc2ccccc2)CC1`: the “activity change, negative = inhibition” value is 4.44%.

With `CCOc1cc(C(=S)N2CCOCC2)ccc1O`, the “activity change, negative = inhibition” value was -19.3%. On to `O=C1COc2ccc(C(=O)CSc3ccc(Br)cc3)cc2N1`, for which the “activity change, negative = inhibition” value was -18.2%. For the compound `COc1ccc(CCNC(=O)c2cn(C)c3ccc(S(=O)(=O)N(C)C4CCCCC4)cc3c2=O)cc1OC`, the “activity change, negative = inhibition” value is -1.48%.

On to `CCn1c(COc2c(C)cccc2C)nnc1SCc1nc2ccccc2c(=O)[nH]1`, for which the “activity change, negative = inhibition” value was 7.76%. On to `COc1ccc(NC(=O)CN(C)C(=O)/C=C/c2cn(Cc3ccccc3)nc2-c2cccnc2)cc1`, for which the “activity change, negative = inhibition” value was -3.23%. Consider `Cc1cc(Cl)ccc1OCC(=O)N(Cc1ccc(N(C)C)cc1)C1CCS(=O)(=O)C1` (stereo not drawn), for which the “activity change, negative = inhibition” value is -12.5%. Same read-out and setting: the value for `Nc1c(Cl)cc(-c2csc(N3CCCC3c3nc4cc(Cl)c(Cl)cc4n3CCOCCO)n2)cc1Cl` (stereo not drawn) was -2.84%; that for `Cc1cc(C(F)(F)F)n2ncc(-c3ccccc3)c2n1` was 2.87%; that for `CCNC(=O)CCc1nc(-c2ccc(C)cc2)no1` was -17.9%. Regarding `O=C(COC(=O)c1ncc(Cl)c(Cl)c1Cl)NCc1ccccc1`, the “activity change, negative = inhibition” value was 0.856%.

For the compound `CCOc1ccc(/C=C(\C#N)c2nc3ccccc3c(=O)[nH]2)cc1OC`, the “activity change, negative = inhibition” value was -4.72%.

`CCCNS(=O)(=O)c1ccc(CCC(=O)NCc2cccnc2)cc1`: the “activity change, negative = inhibition” value was -1.83%. Turning to `Cc1cc(C)nc(SCc2ccccc2C#N)n1`, the “activity change, negative = inhibition” value is 0.806%. As to `Cc1nn(CC(=O)NCCc2ccccc2)c(=O)c2c1sc1ccccc12`, the “activity change, negative = inhibition” value is -0.483%.

Take `CN1CCC(=NNC(=O)c2ccc(N(Cc3ccc(Cl)cc3)S(C)(=O)=O)cc2)CC1`: the “activity change, negative = inhibition” value was -2.34%. For `O=C(N/N=C/c1cccnc1)c1cc2ccccc2cc1O`, the Potency was 5.36 µM (active). For `COc1ccc(NC(=O)CSc2nccn2C2CCCC2)cc1OC`, the “activity change, negative = inhibition” value was -9.33%.

Values taken from PubChem BioAssay AID588342 (National Center for Advancing Translational Sciences (NCATS), 2011).
